Measurements taken from PubChem BioAssay (Tox21).
Records with an inconclusive call do not appear. Calls of active or inactive are those of the source. Unless noted, calls follow the shape of the full dose curve.

Key:
[1] = target: Peroxisome proliferator-activated receptor delta (Homo sapiens) (UniProt Q03181); assay: qHTS assay to identify small molecule agonists of the peroxisome proliferator-activated receptor delta (PPARd) signaling pathway (AID 743212); also: % is scaled to controls: 0 for no effect and ±100 for the full control effect
Chain of Peroxisome proliferator-activated receptor delta (Homo sapiens) (Q03181 whole entry, looked up): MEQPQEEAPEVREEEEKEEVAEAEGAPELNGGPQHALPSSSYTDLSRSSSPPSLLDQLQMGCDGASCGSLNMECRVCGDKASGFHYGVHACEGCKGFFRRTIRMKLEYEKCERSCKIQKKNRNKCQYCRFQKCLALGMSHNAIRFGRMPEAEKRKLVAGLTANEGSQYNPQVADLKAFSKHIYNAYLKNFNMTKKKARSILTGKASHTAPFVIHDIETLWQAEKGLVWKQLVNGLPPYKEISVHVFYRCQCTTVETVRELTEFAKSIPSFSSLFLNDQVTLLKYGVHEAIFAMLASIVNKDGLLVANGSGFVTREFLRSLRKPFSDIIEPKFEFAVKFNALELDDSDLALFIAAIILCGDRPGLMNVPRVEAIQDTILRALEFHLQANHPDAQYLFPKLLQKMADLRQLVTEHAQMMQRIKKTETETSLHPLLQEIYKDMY
Procedure, shortened: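 HEK293H PPARd-bla cells; 5 h preincubation 37 C/5% CO2; compound (DMSO) 37 C; LiveBLAzer B/G FRET substrate 2 h RT; fluorescence intensity.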

[2] = qHTS assay to identify small molecule antagonists of the peroxisome proliferator-activated receptor delta (PPARd) signaling pathway - cell viability counter screen (AID 743213; active = well fitted curve in the direction sought with a large enough effect in the repeat runs; an effect the other way counts as inactive or inconclusive; also: % is scaled to controls: 0 for no effect and ±100 for the full control effect; nearly all actives have a fitted effect of over 50% in size)
Procedure, shortened: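 Agonist-stimulated (L165041, 300 nM final) HEK293H PPARd UAS-bla cells are exposed to compounds for 17 h at 37 C, and ATP-based luminescence (CellTiter-Glo) from the same wells reports cytotoxicity.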

[3] = target: Peroxisome proliferator-activated receptor delta (Homo sapiens) (UniProt Q03181); assay: qHTS assay to identify small molecule antagonists of the peroxisome proliferator-activated receptor delta (PPARd) signaling pathway (AID 743215; active = well fitted inhibition curve with a large enough effect in the signal ratio in the repeat runs, not every such curve was filed as active; the % refers to the signal ratio; also: series mostly up to about 62 µM; % is scaled to controls: 0 for no effect and ±100 for the full control effect)
Procedure, shortened: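 PPARd UAS-bla HEK293H cells were pre-incubated 5 h at 37 C, then given test compounds in DMSO plus agonist L165041 (300 nM final). After 17 h at 37 C, beta-lactamase FRET substrate was added; fluorescence read after 2 h at room temperature.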

[4] = qHTS assay to identify small molecule agonists of the farnesoid-X-receptor (FXR) signaling pathway - cell viability counter screen (AID 743218; active = well fitted curve in the direction sought with a large enough effect in the repeat runs; an effect the other way counts as inactive or inconclusive; also: % is scaled to controls: 0 for no effect and ±100 for the full control effect; nearly all actives have a fitted effect of over 45% in size)
Procedure, shortened: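 FXR-UAS-bla HEK 293T cells, plated 5 h at 37 C, were exposed to compounds for 16 h at 37 C. CellTiter-Glo was then added to the same wells as the bla readout; luminescence read after 30 min at room temperature.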

[5] = qHTS assay to identify small molecule antagonists of the farnesoid-X-receptor (FXR) signaling pathway - cell viability counter screen (AID 743221; active = well fitted cell-killing curve with a large enough effect in the repeat runs, not every such curve was filed as active; also: % is scaled to controls: 0 for no effect and ±100 for the full control effect; nearly all actives have a fitted effect of over 50% in size)
Procedure, shortened: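 HEK 293T FXR-bla cells, 5 h pre-incubation; compound + CDCA 50 uM final, 16 h, 37 C; beta-lactamase FRET read first, then CellTiter-Glo luminescence, 30 min RT.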

[6] = target: Vitamin D3 receptor (Homo sapiens) (UniProt P11473); assay: qHTS assay to identify small molecule agonists of the vitamin D receptor (VDR) signaling pathway (AID 743222); also: % is scaled to controls: 0 for no effect and ±100 for the full control effect
Chain of Vitamin D3 receptor (Homo sapiens) (P11473 whole entry, looked up): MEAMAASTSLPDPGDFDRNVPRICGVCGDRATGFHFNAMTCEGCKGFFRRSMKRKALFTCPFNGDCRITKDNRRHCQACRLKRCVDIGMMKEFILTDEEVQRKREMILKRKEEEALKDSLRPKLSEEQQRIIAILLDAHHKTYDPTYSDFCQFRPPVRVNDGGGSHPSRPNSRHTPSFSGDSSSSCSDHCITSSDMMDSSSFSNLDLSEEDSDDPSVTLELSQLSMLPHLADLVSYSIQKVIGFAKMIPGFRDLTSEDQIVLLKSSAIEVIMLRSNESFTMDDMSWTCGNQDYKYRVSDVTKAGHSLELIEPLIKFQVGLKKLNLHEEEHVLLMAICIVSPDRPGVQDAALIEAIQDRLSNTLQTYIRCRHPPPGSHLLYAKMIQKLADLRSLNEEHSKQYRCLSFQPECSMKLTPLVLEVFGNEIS
Procedure, shortened: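 VDR-bla cells were plated 4 h at 37C/5% CO2, then exposed to compounds in DMSO for 16 h. After LiveBLAzer B/G FRET substrate addition and 2 h at room temperature, beta-lactamase reporter fluorescence was read.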

[7] = target: Vitamin D3 receptor (Homo sapiens) (UniProt P11473); assay: qHTS assay to identify small molecule antagonists of the vitamin D receptor (VDR) signaling pathway (AID 743223; active = well fitted inhibition curve with a large enough effect in the signal ratio in the repeat runs, not every such curve was filed as active; the % refers to the signal ratio; also: % is scaled to controls: 0 for no effect and ±100 for the full control effect)
Procedure, shortened: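 Beta-lactamase reporter read-out: FRET substrate fluorescence after 2 h at room temperature, following 16 h exposure of VDR-bla cells to test compound plus 3 nM (final) 1alpha,25-dihydroxyvitamin D3 agonist at 37C.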

[8] = qHTS assay to identify small molecule agonists of the vitamin D receptor (VDR) signaling pathway - cell viability counter screen (AID 743224; active = well fitted curve in the direction sought with a large enough effect in the repeat runs; an effect the other way counts as inactive or inconclusive; also: series mostly up to about 63 µM; % is scaled to controls: 0 for no effect and ±100 for the full control effect; nearly all actives have a fitted effect of over 50% in size)
Procedure, shortened: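 VDR-bla cells were preincubated 4 h at 37C/5% CO2, then exposed to compounds for 16 h. After the 2 h room-temperature bla FRET read, CellTiter-Glo was added to the same wells and luminescence read after 30 min.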

[9] = qHTS assay to identify small molecule antagonists of the vitamin D receptor (VDR) signaling pathway - cell viability counter screen (AID 743225; active = well fitted curve in the direction sought with a large enough effect in the repeat runs; an effect the other way counts as inactive or inconclusive; also: % is scaled to controls: 0 for no effect and ±100 for the full control effect; nearly all actives have a fitted effect of over 50% in size)
Procedure, shortened: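 Viability counter screen run in the same wells as the beta-lactamase reporter assay: HEK 293T VDR-UAS-bla cells, 16 h compound exposure at 37C with 3 nM (final) 1-alpha,25-dihydroxyvitamin D3. CellTiter-Glo luminescence, 30 min, room temperature.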

[10] = qHTS assay to identify small molecule agonists of the NFkB signaling pathway - cell viability counter screen (AID 1159515); also: series mostly up to about 61 µM; % is scaled to controls: 0 for no effect and ±100 for the full control effect; nearly all actives have a fitted effect of over 55% in size
Procedure, shortened: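 NFkB-bla ME-180 cells, 2,000/well, were plated overnight at 37 C, 5% CO2, then exposed to compounds in DMSO for 5 hr. After the bla FRET read, CellTiter-Glo was added to the same wells; luminescence was read after 30 min at room temperature.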

[11] = qHTS assay to identify small molecule agonists of the endoplasmic reticulum stress response signaling pathway (AID 1159516; active = well fitted activation curve with a large enough effect in the signal ratio in the repeat runs, not every such curve was filed as active; the % refers to the signal ratio; also: % is scaled to controls: 0 for no effect and ±100 for the full control effect)
Procedure, shortened: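 CellSensor ESRE-bla HeLa cells, carrying a beta-lactamase reporter driven by the ER stress response element, were plated overnight and exposed to compounds for 5 hr at 37 C. Reporter activity was read as FRET substrate fluorescence after 2 hr at room temperature.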

[12] = qHTS assay to identify small molecule agonists of the endoplasmic reticulum stress response signaling pathway - cell viability counter screen (AID 1159517)
Procedure, shortened: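 HeLa cells carrying an ESRE-driven beta-lactamase reporter receive compound for 5 hr at 37 C. Cell viability is then gauged with CellTiter-Glo by luminescence, 30 min at room temperature.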

[13] = qHTS assay to identify small molecule antagonists of the retinoid-related orphan receptor gamma (ROR-gamma) signaling pathway - cell viability counter screen (AID 1159520; active = well fitted curve in the direction sought with a large enough effect in the repeat runs; an effect the other way counts as inactive or inconclusive)
Procedure, shortened: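 Cytotoxicity was read from cellular ATP (CellTiter-Glo luminescence) after 16 hr at 37 C with 1 uM doxycycline induction. The inducer was added 2 hr after compound transfer to Tet-on ROR gamma CHO cells.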

[14] = target: Nuclear receptor ROR-gamma (Homo sapiens) (UniProt P51449); assay: qHTS assay to identify small molecule antagonists of the retinoid-related orphan receptor gamma (ROR-gamma) signaling pathway (AID 1159521; active = well fitted curve in the direction sought with a large enough effect in the repeat runs; an effect the other way counts as inactive or inconclusive)
Procedure, shortened: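 Luminescence readout (ONE-Glo, 30 min RT) after 16 h doxycycline induction; loss of signal scored as antagonism. CHO cells with TET-inducible RORγ and RORE-LUC reporter; compounds added 2 h before 1 uM final doxycycline.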

[15] = qHTS assay to identify small molecule agonists of the AP-1 signaling pathway (AID 1159526); also: % is scaled to controls: 0 for no effect and ±100 for the full control effect
[16] = target: Retinoic acid receptor RXR-alpha (Homo sapiens) (UniProt P19793); assay: qHTS assay to identify small molecule agonists of the RXR signaling pathway (AID 1159527); also: % is scaled to controls: 0 for no effect and ±100 for the full control effect; nearly all actives have a fitted effect of over 35% in size
Chain of Retinoic acid receptor RXR-alpha (Homo sapiens) (P19793 whole entry, looked up): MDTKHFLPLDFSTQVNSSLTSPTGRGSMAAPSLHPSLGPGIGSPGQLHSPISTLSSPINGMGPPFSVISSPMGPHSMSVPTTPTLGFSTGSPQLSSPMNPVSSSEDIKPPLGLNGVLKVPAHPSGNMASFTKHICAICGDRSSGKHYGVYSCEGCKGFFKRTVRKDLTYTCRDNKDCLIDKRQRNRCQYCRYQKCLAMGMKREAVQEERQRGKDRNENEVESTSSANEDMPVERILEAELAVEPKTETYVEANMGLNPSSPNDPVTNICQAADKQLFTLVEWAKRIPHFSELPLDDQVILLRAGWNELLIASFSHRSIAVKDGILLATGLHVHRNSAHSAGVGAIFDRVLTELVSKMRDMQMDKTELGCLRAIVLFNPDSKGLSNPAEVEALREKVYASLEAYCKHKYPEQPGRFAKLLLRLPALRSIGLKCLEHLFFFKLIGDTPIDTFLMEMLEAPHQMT
Procedure, shortened: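 Agonist mode; 9-cis retinoic acid positive control. HEK 293T UAS-bla reporter cells, 2% charcoal-stripped FBS, 16 hr compound exposure at 37 C/5% CO2. LiveBLAzer B/G FRET substrate 2 hr RT; ex 405, em 460/530 nm.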

[17] = qHTS assay to identify small molecule agonists of the AP-1 signaling pathway - cell viability counter screen (AID 1159525); also: nearly all actives have a fitted effect of over 55% in size
Procedure, shortened: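 Luminescent ATP readout (Cell Titer Glo, 30 min RT), normalised to DMSO and tetra n-octyl ammonium bromide controls. Cells were ME-180 AP-1-bla in 0.5% dialyzed FBS Opti-MEM, with a 5 h, 37 °C compound exposure.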

[18] = qHTS assay to identify small molecule agonists of the RXR signaling pathway - cell viability counter screen (AID 1159529; active = well fitted curve in the direction sought with a large enough effect in the repeat runs; an effect the other way counts as inactive or inconclusive)
Procedure, shortened: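 Luminescence from CellTiter-Glo (30 min, RT) measured viability in the same wells as the beta-lactamase reporter readout. Cells: GeneBLAzer RXR-alpha HEK 293T, 2% charcoal-stripped FBS. Compound exposure 16 hr, 37 C.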

[19] = target: Bile acid receptor (Homo sapiens) (UniProt Q96RI1); assay: qHTS assay to identify small molecule antagonists of the farnesoid-X-receptor (FXR) signaling pathway (AID 743217; active = well fitted inhibition curve with a large enough effect in the signal ratio in the repeat runs, not every such curve was filed as active; the % refers to the signal ratio; also: % is scaled to controls: 0 for no effect and ±100 for the full control effect)
Chain of Bile acid receptor (Homo sapiens) (Q96RI1 whole entry, looked up): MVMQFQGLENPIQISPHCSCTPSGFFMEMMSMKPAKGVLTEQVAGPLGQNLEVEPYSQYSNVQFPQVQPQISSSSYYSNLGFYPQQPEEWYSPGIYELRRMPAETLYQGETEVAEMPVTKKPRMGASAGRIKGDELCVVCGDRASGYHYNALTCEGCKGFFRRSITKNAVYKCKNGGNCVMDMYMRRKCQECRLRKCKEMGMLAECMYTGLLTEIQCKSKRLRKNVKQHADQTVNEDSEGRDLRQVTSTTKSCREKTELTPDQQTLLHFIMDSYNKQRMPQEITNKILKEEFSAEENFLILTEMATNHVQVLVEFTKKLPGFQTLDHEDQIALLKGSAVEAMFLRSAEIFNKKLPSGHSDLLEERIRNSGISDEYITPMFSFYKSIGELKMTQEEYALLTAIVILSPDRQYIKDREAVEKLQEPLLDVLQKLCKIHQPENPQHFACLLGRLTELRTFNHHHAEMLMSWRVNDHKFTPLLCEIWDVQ
Procedure, shortened: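 FXR-UAS-bla HEK 293T cells pre-incubated 5 h at 37 °C, then exposed to compounds with chenodeoxycholic acid (50 uM final) for 16 h at 37 °C. Beta-lactamase reporter read by LiveBLAzer B/G FRET substrate fluorescence after 2 h at room temperature.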

[20] = target: Bile acid receptor (Homo sapiens) (UniProt Q96RI1); assay: qHTS assay to identify small molecule agonists of the farnesoid-X-receptor (FXR) signaling pathway (AID 743220; active = well fitted activation curve with a large enough effect in the signal ratio in the repeat runs, not every such curve was filed as active; the % refers to the signal ratio; also: % is scaled to controls: 0 for no effect and ±100 for the full control effect)
Procedure, shortened: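 Beta-lactamase reporter under UAS control in GeneBLAzer FXR HEK 293T cells (5000/well) measured with LiveBLAzer FRET substrate after 2 h at room temperature. Compound exposure lasted 16 h at 37C.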

O=C(O)CCCCCCCCCC(=O)O
inactive: outcome [1] | outcome [2] | outcome [3] | outcome [4] | outcome [5] | outcome [6] | outcome [7] | outcome [8] | outcome [9] | outcome [10] | Potency [11] | outcome [12] | outcome [13] | outcome [14] | Potency [15] | Potency [16]

CC(CN1CC(=O)NC(=O)C1)N1CC(=O)NC(=O)C1 (stereo not drawn)
inactive: outcome [1] | outcome [2] | outcome [3] | outcome [4] | outcome [5] | outcome [6] | outcome [8] | outcome [9] | outcome [10] | Potency [11] | outcome [12] | outcome [14] | outcome [17] | Potency [15] | Potency [16] | Potency [18]

CCCc1ncc(C(=O)O)s1
inactive: outcome [1] | outcome [2] | outcome [3] | outcome [19] | outcome [4] | outcome [20] | outcome [5] | outcome [6] | outcome [7] | outcome [8] | outcome [9] | outcome [10] | Potency [11] | outcome [12] | outcome [14] | outcome [17] | Potency [15] | Potency [16] | Potency [18]

N=C(N)N1CCc2ccccc2C1
inactive: activation [1] 2.47% [at 5.95 µM] | viability change, negative = cytotoxic [2] -9.71% [at 6.26 µM] | ratio activity, negative = inhibition [3] -18.7% [at 6.26 µM] | viability change, negative = cytotoxic [4] 5.62% [at 5.95 µM] | activity change, negative = cytotoxicity [5] -6.73% [at 5.95 µM] | activation [6] 4.08% [at 6.01 µM] | activity, negative = cytotoxic [10] 6.23% [at 6.95 µM] | activation [11] 1.42% [at 6.95 µM] | activity change, negative = cytotoxicity [12] 3.62% [at 6.95 µM] | activity change, negative = inhibition [14] -0.777% [at 8.39 µM] | viability change, negative = cytotoxic [17] 6.37% [at 6.97 µM] | activation [15] -0.863% [at 6.97 µM] | activation [16] 5.64% [at 6.98 µM] | activity change, negative = cytotoxicity [18] 2.64% [at 6.97 µM]

O=C1CCCc2c(O)cccc21
inactive: outcome [2] | outcome [19] | outcome [4] | outcome [20] | outcome [5] | outcome [6] | outcome [7] | outcome [8] | outcome [9] | outcome [10] | Potency [11] | outcome [12] | outcome [13] | outcome [14] | Potency [15] | Potency [16]

O=C1Nc2ccccc2C1=O
inactive: outcome [1] | outcome [2] | outcome [3] | outcome [4] | outcome [5] | outcome [6] | outcome [7] | outcome [8] | outcome [9] | outcome [10] | Potency [11] | outcome [12] | outcome [14] | Potency [15] | Potency [16] | Potency [18]

NC(=O)CC[C@@H](N)C(=O)O
inactive: outcome [1] | outcome [2] | outcome [3] | outcome [4] | outcome [5] | outcome [7] | outcome [9] | outcome [10] | Potency [11] | outcome [12] | outcome [14] | outcome [17] | Potency [15] | Potency [16] | Potency [18]

Cc1cc(N)no1
inactive: outcome [1] | outcome [2] | outcome [3] | outcome [4] | outcome [5] | outcome [6] | outcome [7] | outcome [8] | outcome [10] | Potency [11] | outcome [12] | outcome [14] | outcome [17] | Potency [15] | Potency [16] | Potency [18]

CC(C)OCCO
inactive: outcome [4] | outcome [5] | outcome [6] | outcome [7] | outcome [8] | outcome [9] | outcome [10] | Potency [11] | outcome [12] | outcome [13] | outcome [14] | Potency [15] | Potency [16] | Potency [18]

CC(=O)Nc1ccc(OCCOCCOc2ccc(NC(C)=O)cc2)cc1
inactive: outcome [2] | outcome [4] | outcome [5] | outcome [8] | outcome [9] | outcome [10] | Potency [11] | outcome [12] | outcome [13] | outcome [14] | Potency [15] | Potency [16] | Potency [18]

COC(=O)c1ccccc1Cl
inactive: outcome [1] | outcome [2] | outcome [3] | outcome [4] | outcome [5] | outcome [6] | outcome [8] | outcome [9] | outcome [10] | Potency [11] | outcome [12] | outcome [14] | outcome [17] | Potency [15] | Potency [16] | Potency [18]

NNC(=O)OCc1ccccc1
inactive: outcome [1] | outcome [2] | outcome [3] | outcome [4] | outcome [5] | outcome [6] | outcome [7] | outcome [8] | outcome [9] | outcome [10] | Potency [11] | outcome [12] | outcome [13] | outcome [14] | Potency [15] | Potency [16]

Clc1cc(Cl)c(Cl)c(Cl)c1Cl
inactive: outcome [2] | outcome [4] | outcome [5] | outcome [6] | outcome [7] | outcome [9] | outcome [10] | Potency [11] | outcome [12] | outcome [14] | outcome [17] | Potency [15] | Potency [16] | Potency [18]

Cc1ccc(N)nc1
inactive: outcome [2] | outcome [3] | outcome [19] | outcome [4] | outcome [20] | outcome [5] | outcome [8] | outcome [9] | outcome [10] | Potency [11] | outcome [12] | outcome [14] | outcome [17] | Potency [15] | Potency [16] | Potency [18]

CC(=O)/C=C/C=C1/C2CCC(C2)C1(C)C (stereo not drawn)
inactive: outcome [2] | outcome [19] | outcome [4] | outcome [20] | outcome [5] | outcome [6] | outcome [7] | outcome [9] | outcome [10] | Potency [11] | outcome [12] | outcome [14] | outcome [17] | Potency [15] | Potency [16] | Potency [18]

C=CCN1CCc2nc(N)sc2CC1
inactive: outcome [1] | outcome [2] | outcome [3] | outcome [4] | outcome [5] | outcome [6] | outcome [7] | outcome [8] | outcome [10] | Potency [11] | outcome [13] | outcome [14] | outcome [17] | Potency [15] | Potency [16] | Potency [18]

CCOc1ccccc1OCCN[C@H](C)Cc1ccc(OC)c(S(N)(=O)=O)c1
inactive: outcome [4] | outcome [5] | outcome [6] | outcome [7] | outcome [8] | outcome [9] | outcome [10] | Potency [11] | outcome [13] | outcome [14] | outcome [17] | Potency [15] | Potency [16] | Potency [18]
